The structures appear in SMILES notation. Activity calls are given as the source filed them. The calls were made as follows: active = hit-call score of the fitted dose curve at least 0.9, where 1 is the maximum; inactive = score below 0.9.

One may read the AC50 as the midpoint of the concentration-response curve, whichever way the signal moves.

This assay in a line: ATG_E_Box_CIS: Attagene CIS-FACTORIAL HepG2 Assay for human Enhancer Box (E-box) (AID 2282936). The note with it: HepG2 E-box cis-reporter transcription, actives raise or lower the signal. Here is the method: ATG_CIS is a cell-based, multiplexed-readout assay that uses HepG2, a human liver cell line, with measurements taken at 24 hours after chemical dosing in a 24-well plate.ATG_E_Box_CIS is one of 52 assay component(s) measured or calculated from the ATG_CIS assay. It is designed to make measurements of mRNA induction, a form of inducible reporter, as detected with fluorescence intensity signals by Reverse transcription polymerase chain reaction (RT-PCR) and Capillary electrophoresis technology.Data from the assay component ATG_E_Box_CIS was analyzed into 1 assay endpoint. This assay endpoint, ATG_E_Box_CIS, was analyzed with bidirectional fitting relative to DMSO as the negative control and baseline of activity. Using a type of inducible reporter, measures of mRNA for gain or loss-of-signal activity can be used to understand the reporter gene at the transcription factor-level as they relate to the gene USF1. Furthermore, this assay endpoint can be referred to as a primary readout, because this assay has produced multiple assay endpoints where this one serves a reporter gene function. To generalize the intended target to other relatable targets, this assay endpoint is annotated to the dna binding intended target family, where the subfamily is basic helix-loop-helix protein.
Human liver HepG2 cells are transiently transfected with multiple reporter transcription units (MRTUs) in 6-well plates using FuGene 6 reagent (Roche; 3 ml FuGene/1 mg DNA). The MRTU constructs are regulated by a cis-regulating element (promoter). […] A major difference between the CIS and TRANS system is that in CIS activities of endogenous TFs are measured, whereas the TRANS assay evaluates changes in activities of exogenous, chimeric NR-Gal4 proteins. […] At the end of 24 hour incubation, total RNA was isolated using TriZol reagent (Invitrogen). The isolated RNA is then reverse-transcribed using oligo(dT) primer and Mo-MLV reverse transcriptase (Invitrogen) with DNAse I (Ambion) treatment for 30 min. The one-tenth of the produced cDNA was amplified by PCR using Taq DNA polymerase (Invitrogen) and two reporter sequence-specific primers. The PCR products were fluorescently labeled by primer extension with 6-arboxyfluorescein (6-FAM) 5'-labeled reporter sequence-specific primer (2 min at 95 C, 20 s at 68 C and 10 min at 72 C) and these products were digested with 5U of HpaI (New England Biolabs) for 2h at 37 C. The fragments were purified using Qiaquick PCR columns (Qiagen), analyzed on an ABI 3130xL genetic analyzer (Applied Biosystems) with peak positions identified by using a set of X-rhodamine (ROX)-labeled MapMarker1000 molecular weight standards (BioVentures). The raw capillary electrophoresis data was processed using Attagraph software (Attagene).
As to `CC1(C)[C@H]2CC[C@]1(C)C(=O)C2`, the result was inactive.

Take `Cc1oncc1C(=O)Nc1ccc(C(F)(F)F)cc1`: the outcome was inactive.

As to `CC=CC(F)(F)C(F)(F)C(F)(F)F`, the result was inactive.

As for `CCOc1nc(F)cc2nc(S(=O)(=O)Nc3c(Cl)cccc3C(=O)OC)nn12`, the outcome was inactive.

For `CC(C)=CC1CC(C)CCO1` (stereo not given), the result was inactive.

Turning to `O=[N+]([O-])c1ccc(CO)cc1`, the result was inactive.

Take `CC/C=C\CCOC(=O)CCCCC`: the outcome was inactive.

On to `COC(=O)c1ccccc1OC`, for which the outcome was inactive.

For the compound `CCC(CO)CO`, the outcome was inactive.

Take `CC(C)CCCCCOC(=O)CCS`: the outcome was inactive.

As to `O=C1OC(=O)c2cc(Oc3ccc4c(c3)C(=O)OC4=O)ccc21`, the result was inactive.

As for `COCCOCCOCCOCCOC`, the result was inactive.

On to `CC(=O)OCc1ccco1`, for which the outcome was inactive.

`C=C(C)C(=O)OCCO`: the outcome was inactive.

On to `CCOC(=O)CC`, for which the outcome was inactive.

For `CCCCCc1ccc(Cl)cc1`, the outcome was inactive.

Take `CNC(=S)NN`: the outcome was inactive.

As to `CCCCCCCCc1ccc(Nc2ccc(CCCCCCCC)cc2)cc1`, the result was inactive.

With `CN(C)c1ccc(N=Nc2ccccc2C(=O)O)cc1`, the AC50 is 15.6 µM (active).

Take `CC(=O)[C@@]1(O)CC[C@H]2[C@@H]3C[C@H](C)C4=CC(=O)C=C[C@]4(C)[C@@]3(F)[C@@H](O)C[C@@]21C`: the outcome was inactive.

With `C=CC(=O)NC(C)(C)CS(=O)(=O)O`, the result was inactive.

Take `O=S(=O)(O)CC(O)CCl` (stereo not given): the outcome was inactive.

Take `CCCCCCCCCCCCCOP(=O)(O)O`: the result was inactive.

Regarding `O=C1c2ccccc2C(=O)C1c1nc2ccccc2c(Br)c1O`, the outcome was inactive.

As for `OCCc1ccncc1`, the result was inactive.

In the case of `CC1=Nc2ccc3ccccc3c2C1(C)C`, the result was inactive.

For the compound `Cc1ccc(C2OC[C@@H]3OC(c4ccc(C)cc4)O[C@H]([C@H](O)CO)[C@@H]3O2)cc1` (stereo not given in full), the outcome was inactive.

For the compound `Cc1ccc(C(C)(C)C)cc1`, the result was inactive.

Consider `Clc1nc2ccccc2s1`, for which the outcome was inactive.

On to `CCN(CCC#N)c1ccc(N=Nc2c(Cl)cc([N+](=O)[O-])cc2Cl)cc1`, for which the outcome was inactive.

`C=CC(=O)OCC(Br)CBr` (stereo not given): the AC50 was 72.9 µM (active).

Take `Cc1cc(C)c(C)cc1C`: the outcome was inactive.

As to `NCCCN1CCN(CCCN)CC1`, the result was inactive.

Regarding `CCC(=O)Oc1ccc(/C(CC)=C(\CC)c2ccc(OC(=O)CC)cc2)cc1`, the concentration at half-maximal activity (AC50) was 20.4 µM (active).

On to `O=S(=O)(O)c1ccccc1C=Cc1ccc(-c2ccc(C=Cc3ccccc3S(=O)(=O)O)cc2)cc1`, for which the AC50 is 40.6 µM (active).

With `CCO[Si](C)(OCC)OCC`, the result was inactive.

As to `CCCCCCC1(C)CCC(=O)O1` (stereo not given), the result was inactive.

Take `O=C(Nc1cccc(C(F)(F)F)c1)c1cc(Br)cc(Br)c1O`: the AC50 was 77.6 µM (active).

On to `CCOC(=O)c1ccccc1C(=C1C=C(Br)C(=O)C(Br)=C1)c1cc(Br)c(O)c(Br)c1`, for which the AC50 is 108 µM (active).

On to `C[Si](C)(CCCN)O[Si](C)(C)CCCN`, for which the outcome was inactive.

The values above are taken from PubChem BioAssay (EPA / NIEHS).
